{
  "source": "PubChem BioAssay (NCI)",
  "note": "Compounds without any hit were thinned out: in the full panel of roughly 83,000, 20% have a hit.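 Percent growth is the endpoint: 0 to 100 indicates growth inhibition (40 means 60% inhibition), 0 means no net growth, and negative values indicate cell death.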 Active and inactive are the calls of the source. Rule for the calls: active = growth percent below 10; inactive = the rest.",
  "data": [
    {"test_system": "T-47D breast", "assay": "NCI-60 one-dose screen, 48 h (100 = growth as untreated, 0 = no growth, -100 = all killed)", "conditions": "10 µM unless noted", "values": [
      {"smiles": "O=c1c2cc(F)ccc2sc2c(NCCCNCCO)nc3ccc(F)cc3c12", "growth": "70.2% (inactive)"},
      {"smiles": "COc1ccc2sc3c(NCCCNCCO)nc4ccccc4c3c(=O)c2c1", "growth": "86.5% (inactive)"},
      {"smiles": "COc1ccc(C(=O)/C=C/c2sc(Cl)nc2Cl)cc1", "growth": "59% (inactive)"},
      {"smiles": "O=C(O)c1cn(C2CC2)c2cc(N3CCN(C(=O)Nc4nc(-c5ccc(Cl)cc5)cs4)CC3)c(F)cc2c1=O", "growth": "5.75% (active)"},
      {"smiles": "Cn1cc(-c2cc3ncnc(Nc4ccc(CC(=O)Nc5cc(C(C)(C)C)nn5C)cc4)c3s2)cn1", "growth": "12.1% (inactive)"},
      {"smiles": "O=C(Nc1ccc(Cl)cc1F)c1ccccc1O", "growth": "29.9% (inactive)"},
      {"smiles": "Cc1cc(Cl)ccc1NS(=O)(=O)c1ccc(-c2cnc(C3CC3)o2)cc1", "growth": "49.6% (inactive)"},
      {"smiles": "COc1c(B(O)O)cc(F)cc1-c1nc2ccc3[nH]ncc3c2c2c1CCCC2", "growth": "14% (inactive)"},
      {"smiles": "CCCCCCN(CCCCCC)c1ccc(/C=C2/SC(=O)NC2=O)c(C)c1", "growth": "77.2% (inactive)"},
      {"smiles": "Cc1[nH]c(C(=O)Nc2ccc(C(=O)NCCN)cc2OC(C)C)c(Cl)c1Cl", "growth": "-1.29% (active)"},
      {"smiles": "COc1cc(/C=C/c2ccccc2)cc(OC)c1", "growth": "77.9% (inactive)"},
      {"smiles": "COC(=O)c1ccc2[nH]c(O)c(C(=Nc3ccc(N(C)C(=O)CN4CCN(C)CC4)cc3)c3ccccc3)c2c1", "growth": "59.8% (inactive)"},
      {"smiles": "COc1cc(Nc2nc(NCCN)nc3cc[nH]c(=O)c23)cc(OC)c1", "growth": "122% (inactive)"},
      {"smiles": "O=c1c2cc(F)ccc2sc2c(NCCN3CCOCC3)nc3ccccc3c12", "growth": "84.9% (inactive)"},
      {"smiles": "O=C1c2cccc3cccc(c23)C(=O)N1Nc1nc(N2CCOCC2)nc(N2CCN(c3ccccc3)CC2)n1", "growth": "37.3% (inactive)"},
      {"smiles": "c1ccc(OCc2nnc(-c3ccc(Oc4ccccc4)cc3)o2)cc1", "growth": "74.3% (inactive)"},
      {"smiles": "C=C1C(=O)O[C@H]2[C@H]1CC/C(COC(=O)CCC(=O)NCCOCCOCC(=O)Nc1ccc(OC)c(C(N)=O)c1O)=C\\CC[C@@]1(C)O[C@@H]21", "growth": "87.1% (inactive)"},
      {"smiles": "Nc1ccc(Sc2ccc([N+](=O)[O-])c3nonc23)cc1", "growth": "54.5% (inactive)"},
      {"smiles": "Cc1ccc(C(=O)NN2C(=O)CSC2c2cccc([N+](=O)[O-])c2)cn1", "note": "(stereo unspecified)", "growth": "96.1% (inactive)"},
      {"smiles": "CCOC(=O)c1[nH]c(C)c(C(=O)OCc2ccccc2C#N)c1C", "growth": "103% (inactive)"},
      {"smiles": "COc1ccc(-c2nnc(COc3ccc(Cl)cc3Cl)o2)cc1OC", "growth": "-10.5% (active)"},
      {"smiles": "c1ccc2cc(C[n+]3ccn(CCCCCCCCCCCCn4cc[n+](Cc5ccc6ccccc6c5)c4)c3)ccc2c1", "growth": "-53.1% (active)"},
      {"smiles": "COc1ccc(-c2nc3sc(-c4ccccc4)cn3n2)cc1", "growth": "34.6% (inactive)"},
      {"smiles": "COc1ccc(C2CC(c3ccc(Nc4nc(Nc5ccc(F)cc5)nc(Nc5ccc(Cl)cc5)n4)cc3)=NN2C(C)=O)cc1", "note": "(stereo unspecified)", "growth": "72.5% (inactive)"},
      {"smiles": "O=C1CN(CCN2CC(=O)N(Cc3ccccc3)C(=O)C2)CC(=O)N1Cc1ccccc1", "growth": "99% (inactive)"},
      {"smiles": "COc1ccc(-c2cc3c4c(nc5ccccc5c4c2)CC(c2cc(OC)c(OC)c(OC)c2)O3)cc1", "note": "(stereo unspecified)", "growth": "14.1% (inactive)"},
      {"smiles": "COc1ccc(C(=O)N=Nc2c(O)n(C)c3ccccc23)cc1", "growth": "61.9% (inactive)"},
      {"smiles": "NC1CCN(c2nc(Nc3cccc(C(F)(F)F)c3)c3c(=O)[nH]ccc3n2)CC1", "growth": "-73.2% (active)"},
      {"smiles": "CC(C)(C)NC(=O)C(OC(=O)c1cccc(Cl)c1)c1ccc(Cl)cc1", "note": "(stereo unspecified)", "growth": "96.8% (inactive)"},
      {"smiles": "NC(=O)C1(Nc2ccc(Br)cc2)CCCC1", "growth": "98.9% (inactive)"},
      {"smiles": "Cn1cc(-c2cc3ncnc(Nc4ccc(CC(=O)Nc5cc(C(C)(C)C)on5)cc4)c3s2)cn1", "growth": "30.7% (inactive)"},
      {"smiles": "O=C(Nc1ccc(Br)cc1F)c1cc(Br)ccc1O", "growth": "-5.16% (active)"},
      {"smiles": "COc1ccn2c(C(C)=O)cc(C(=O)c3ccc4c(c3)Sc3ccccc3N4)c2c1", "growth": "57.4% (inactive)"},
      {"smiles": "COc1nc2ccccc2cc1-c1nc2c(cnn2-c2ccccc2)c(=O)[nH]1", "growth": "50.1% (inactive)"},
      {"smiles": "Cc1ccc(-c2nc(N3CCN(C(=O)Nc4ccc(Cl)c(C(F)(F)F)c4)CC3)c3ccccc3n2)cc1", "growth": "70.3% (inactive)"},
      {"smiles": "CCc1nnc(NC(=O)c2nnn(-c3ccccc3)c2-c2ccco2)s1", "growth": "85% (inactive)"},
      {"smiles": "O=C(Nc1ccc(I)cc1F)c1cc(I)ccc1O", "growth": "-0.561% (active)"},
      {"smiles": "CCCCCCNC(=O)Oc1ccc(/C(=C(\\C)c2ccc(OC)cc2)c2ccc(OCCN3CCCCC3)cc2)cc1", "growth": "48% (inactive)"}
    ]},
    {"test_system": "BT-549 breast", "assay": "NCI-60 one-dose screen, 48 h (100 = growth as untreated, 0 = no growth, -100 = all killed)", "conditions": "10 µM unless noted", "values": [
      {"smiles": "O=c1c2cc(F)ccc2sc2c(NCCCNCCO)nc3ccc(F)cc3c12", "growth": "83.9% (inactive)"},
      {"smiles": "COc1ccc2sc3c(NCCCNCCO)nc4ccccc4c3c(=O)c2c1", "growth": "81.7% (inactive)"},
      {"smiles": "COc1ccc(C(=O)/C=C/c2sc(Cl)nc2Cl)cc1", "growth": "-4.31% (active)"},
      {"smiles": "O=C(O)c1cn(C2CC2)c2cc(N3CCN(C(=O)Nc4nc(-c5ccc(Cl)cc5)cs4)CC3)c(F)cc2c1=O", "growth": "0.292% (active)"},
      {"smiles": "Cn1cc(-c2cc3ncnc(Nc4ccc(CC(=O)Nc5cc(C(C)(C)C)nn5C)cc4)c3s2)cn1", "growth": "45.7% (inactive)"},
      {"smiles": "O=C(Nc1ccc(Cl)cc1F)c1ccccc1O", "growth": "24.9% (inactive)"},
      {"smiles": "Cc1cc(Cl)ccc1NS(=O)(=O)c1ccc(-c2cnc(C3CC3)o2)cc1", "growth": "11.5% (inactive)"},
      {"smiles": "COc1c(B(O)O)cc(F)cc1-c1nc2ccc3[nH]ncc3c2c2c1CCCC2", "growth": "-35.5% (active)"},
      {"smiles": "CCCCCCN(CCCCCC)c1ccc(/C=C2/SC(=O)NC2=O)c(C)c1", "growth": "98.3% (inactive)"},
      {"smiles": "Cc1[nH]c(C(=O)Nc2ccc(C(=O)NCCN)cc2OC(C)C)c(Cl)c1Cl", "growth": "103% (inactive)"},
      {"smiles": "COc1cc(/C=C/c2ccccc2)cc(OC)c1", "growth": "101% (inactive)"},
      {"smiles": "COC(=O)c1ccc2[nH]c(O)c(C(=Nc3ccc(N(C)C(=O)CN4CCN(C)CC4)cc3)c3ccccc3)c2c1", "growth": "11.2% (inactive)"},
      {"smiles": "COc1cc(Nc2nc(NCCN)nc3cc[nH]c(=O)c23)cc(OC)c1", "growth": "66.7% (inactive)"},
      {"smiles": "O=c1c2cc(F)ccc2sc2c(NCCN3CCOCC3)nc3ccccc3c12", "growth": "82.3% (inactive)"},
      {"smiles": "O=C1c2cccc3cccc(c23)C(=O)N1Nc1nc(N2CCOCC2)nc(N2CCN(c3ccccc3)CC2)n1", "growth": "37.8% (inactive)"},
      {"smiles": "c1ccc(OCc2nnc(-c3ccc(Oc4ccccc4)cc3)o2)cc1", "growth": "101% (inactive)"},
      {"smiles": "C=C1C(=O)O[C@H]2[C@H]1CC/C(COC(=O)CCC(=O)NCCOCCOCC(=O)Nc1ccc(OC)c(C(N)=O)c1O)=C\\CC[C@@]1(C)O[C@@H]21", "growth": "85.9% (inactive)"},
      {"smiles": "Nc1ccc(Sc2ccc([N+](=O)[O-])c3nonc23)cc1", "growth": "88.8% (inactive)"},
      {"smiles": "Cc1ccc(C(=O)NN2C(=O)CSC2c2cccc([N+](=O)[O-])c2)cn1", "note": "(stereo unspecified)", "growth": "104% (inactive)"},
      {"smiles": "CCOC(=O)c1[nH]c(C)c(C(=O)OCc2ccccc2C#N)c1C", "growth": "50.5% (inactive)"},
      {"smiles": "COc1ccc(-c2nnc(COc3ccc(Cl)cc3Cl)o2)cc1OC", "growth": "80.1% (inactive)"},
      {"smiles": "c1ccc2cc(C[n+]3ccn(CCCCCCCCCCCCn4cc[n+](Cc5ccc6ccccc6c5)c4)c3)ccc2c1", "growth": "-82.8% (active)"},
      {"smiles": "COc1ccc(-c2nc3sc(-c4ccccc4)cn3n2)cc1", "growth": "73.3% (inactive)"},
      {"smiles": "COc1ccc(C2CC(c3ccc(Nc4nc(Nc5ccc(F)cc5)nc(Nc5ccc(Cl)cc5)n4)cc3)=NN2C(C)=O)cc1", "note": "(stereo unspecified)", "growth": "143% (inactive)"},
      {"smiles": "O=C1CN(CCN2CC(=O)N(Cc3ccccc3)C(=O)C2)CC(=O)N1Cc1ccccc1", "growth": "104% (inactive)"},
      {"smiles": "COc1ccc(-c2cc3c4c(nc5ccccc5c4c2)CC(c2cc(OC)c(OC)c(OC)c2)O3)cc1", "note": "(stereo unspecified)", "growth": "64.6% (inactive)"},
      {"smiles": "COc1ccc(C(=O)N=Nc2c(O)n(C)c3ccccc23)cc1", "growth": "103% (inactive)"},
      {"smiles": "NC1CCN(c2nc(Nc3cccc(C(F)(F)F)c3)c3c(=O)[nH]ccc3n2)CC1", "growth": "-91.8% (active)"},
      {"smiles": "CC(C)(C)NC(=O)C(OC(=O)c1cccc(Cl)c1)c1ccc(Cl)cc1", "note": "(stereo unspecified)", "growth": "82.9% (inactive)"},
      {"smiles": "NC(=O)C1(Nc2ccc(Br)cc2)CCCC1", "growth": "104% (inactive)"},
      {"smiles": "Cn1cc(-c2cc3ncnc(Nc4ccc(CC(=O)Nc5cc(C(C)(C)C)on5)cc4)c3s2)cn1", "growth": "52.5% (inactive)"},
      {"smiles": "O=C(Nc1ccc(Br)cc1F)c1cc(Br)ccc1O", "growth": "-6.02% (active)"},
      {"smiles": "COc1ccn2c(C(C)=O)cc(C(=O)c3ccc4c(c3)Sc3ccccc3N4)c2c1", "growth": "55.6% (inactive)"},
      {"smiles": "COc1nc2ccccc2cc1-c1nc2c(cnn2-c2ccccc2)c(=O)[nH]1", "growth": "38.5% (inactive)"},
      {"smiles": "Cc1ccc(-c2nc(N3CCN(C(=O)Nc4ccc(Cl)c(C(F)(F)F)c4)CC3)c3ccccc3n2)cc1", "growth": "93.6% (inactive)"},
      {"smiles": "CCc1nnc(NC(=O)c2nnn(-c3ccccc3)c2-c2ccco2)s1", "growth": "102% (inactive)"},
      {"smiles": "O=C(Nc1ccc(I)cc1F)c1cc(I)ccc1O", "growth": "-9.42% (active)"},
      {"smiles": "CCCCCCNC(=O)Oc1ccc(/C(=C(\\C)c2ccc(OC)cc2)c2ccc(OCCN3CCCCC3)cc2)cc1", "growth": "70.4% (inactive)"}
    ]}
  ]
}
